Assay results: the supplement of paper PMC9492666
Structures can show the parent of a compound that is named as a salt.

Experiments:
[1] = test system: HCC1937; experiment: relative cell viability, compound + RSL3, vs DMSO (fraction of DMSO control); higher = less growth inhibition; settings: 72 h
[2] = test system: MDA-MB-231; experiment: as above; settings: 72 h
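Further: breast cancer cell viability read out with the CCK-8 kit after co-treatment of each compound with the ferroptosis inducer RSL3.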

Row | Structure (SMILES) | relative cell viability [1] | relative cell viability [2]
1 | CC[C@H]1[C@@H](O)[C@@H]2[C@H](CC[C@]3(C)[C@@H]([C@H](C)CCC(=O)O)CC[C@@H]23)[C@@]2(C)CC[C@@H](O)C[C@@H]12 [Obeticholic Acid] + COC(=O)c1ccc([C@H]2c3[nH]c4ccccc4c3C[C@H](C(=O)OC)N2C(=O)CCl)cc1 [RSL3] | 0.513 | 0.543
2 | CC1(N)CCN(c2cnc(-c3cccc(Cl)c3Cl)c(N)n2)CC1 [SHP099 hydrochloride] + COC(=O)c1ccc([C@H]2c3[nH]c4ccccc4c3C[C@H](C(=O)OC)N2C(=O)CCl)cc1 [RSL3] | 0.397 | 0.628
3 | COc1cc(C(C)=O)ccc1O [Acetovanillone] + COC(=O)c1ccc([C@H]2c3[nH]c4ccccc4c3C[C@H](C(=O)OC)N2C(=O)CCl)cc1 [RSL3] | 0.389 | 0.594
4 | NC(=O)c1cnccn1 [Pyrazinamide] + COC(=O)c1ccc([C@H]2c3[nH]c4ccccc4c3C[C@H](C(=O)OC)N2C(=O)CCl)cc1 [RSL3] | 0.607 | 0.558
5 | O=S(=O)(O)c1ccc2cc(N=Nc3cc(S(=O)(=O)O)c4cccnc4c3O)ccc2c1 + COC(=O)c1ccc([C@H]2c3[nH]c4ccccc4c3C[C@H](C(=O)OC)N2C(=O)CCl)cc1 [RSL3] | 0.511 | 0.744
6 | CC1(C)CC[C@]2(C(=O)O[C@@H]3O[C@H](CO)[C@@H](O)[C@H](O)[C@H]3O)CC[C@]3(C)C(=CC[C@@H]4[C@@]5(C)CC[C@H](O[C@@H]6O[C@H](C(=O)O)[C@@H](O)[C@H](O)[C@H]6O)C(C)(C)[C@@H]5CC[C@]43C)[C@@H]2C1 [Chikusetsusaponin IVa] + COC(=O)c1ccc([C@H]2c3[nH]c4ccccc4c3C[C@H](C(=O)OC)N2C(=O)CCl)cc1 [RSL3] | 0.597 | 0.572
7 | COc1ccc(/C=C/c2cc(O)cc(O[C@@H]3O[C@H](CO)[C@@H](O)[C@H](O)[C@H]3O)c2)cc1 [Deoxyrhapontin] + COC(=O)c1ccc([C@H]2c3[nH]c4ccccc4c3C[C@H](C(=O)OC)N2C(=O)CCl)cc1 [RSL3] | 0.532 | 0.693
8 | COc1cc([C@@H]2Oc3c(O)cc([C@H]4Oc5cc(O)cc(O)c5C(=O)[C@@H]4O)cc3[C@H]2CO)ccc1O [Silychristin] + COC(=O)c1ccc([C@H]2c3[nH]c4ccccc4c3C[C@H](C(=O)OC)N2C(=O)CCl)cc1 [RSL3] | 0.567 | 0.66
9 | O=c1oc2ccccc2cc1O [3-Hydroxycoumarin] + COC(=O)c1ccc([C@H]2c3[nH]c4ccccc4c3C[C@H](C(=O)OC)N2C(=O)CCl)cc1 [RSL3] | 0.587 | 0.682
10 | COc1ccc(CN2CCC(c3ccc4nc(C(=O)N5CCN(Cc6ccc(C(F)(F)F)cc6)CC5)[nH]c4c3)CC2)cn1 + COC(=O)c1ccc([C@H]2c3[nH]c4ccccc4c3C[C@H](C(=O)OC)N2C(=O)CCl)cc1 [RSL3] | 0.351 | 0.562
11 | O=C(NNc1ccccc1)c1ccncc1 [PluriSln 1] + COC(=O)c1ccc([C@H]2c3[nH]c4ccccc4c3C[C@H](C(=O)OC)N2C(=O)CCl)cc1 [RSL3] | 0.418 | 0.656
12 | O=C(NN1CCCCC1)c1nn(-c2ccc(Cl)cc2Cl)c(-c2ccc(C#Cc3ccc(C(F)(F)F)cc3)s2)c1CNS(=O)(=O)N1CCCC1 + COC(=O)c1ccc([C@H]2c3[nH]c4ccccc4c3C[C@H](C(=O)OC)N2C(=O)CCl)cc1 [RSL3] | 0.75 | 0.345
13 | Cc1c(C(=O)NN2CCCCC2)nn(-c2ccc(Cl)cc2Cl)c1-c1ccc(Cl)cc1 [Rimonabant] + COC(=O)c1ccc([C@H]2c3[nH]c4ccccc4c3C[C@H](C(=O)OC)N2C(=O)CCl)cc1 [RSL3] | 0.649 | 0.216
14 | CC(C)=CCC[C@](C)(O[C@@H]1O[C@H](CO)[C@@H](O)[C@H](O)[C@H]1O)[C@H]1CC[C@]2(C)[C@@H]1[C@H](O)C[C@@H]1[C@@]3(C)CC[C@H](O[C@@H]4O[C@H](CO)[C@@H](O)[C@H](O)[C@H]4O[C@@H]4O[C@H](CO)[C@@H](O)[C@H](O)[C@H]4O)C(C)(C)[C@@H]3CC[C@]12C [Ginsenoside Rd] + COC(=O)c1ccc([C@H]2c3[nH]c4ccccc4c3C[C@H](C(=O)OC)N2C(=O)CCl)cc1 [RSL3] | 0.616 | 0.478
15 | O=c1cc(-c2ccc(O)c(-c3c(O)cc(O)c4c(=O)cc(-c5ccc(O)cc5)oc34)c2)oc2cc(O)cc(O)c12 [Amentoflavone] + COC(=O)c1ccc([C@H]2c3[nH]c4ccccc4c3C[C@H](C(=O)OC)N2C(=O)CCl)cc1 [RSL3] | 0.318 | 0.496
16 | CC(C)CCC[C@@H](C)[C@H]1CC[C@H]2[C@@H]3CCC4=CC(=NO)CC[C@]4(C)[C@H]3CC[C@]12C [Olesoxime] + COC(=O)c1ccc([C@H]2c3[nH]c4ccccc4c3C[C@H](C(=O)OC)N2C(=O)CCl)cc1 [RSL3] | 0.454 | 0.689

Row | Structure (SMILES) | relative cell viability [1] | relative cell viability [2]
17 | CCOP(=O)(OCC)C(=Cc1cc(C(C)(C)C)c(O)c(C(C)(C)C)c1)P(=O)(OCC)OCC + COC(=O)c1ccc([C@H]2c3[nH]c4ccccc4c3C[C@H](C(=O)OC)N2C(=O)CCl)cc1 [RSL3] | 0.274 | 0.448
18 | Cc1ccc(C)c(OCCCC(C)(C)C(=O)O)c1 [Gemfibrozil] + COC(=O)c1ccc([C@H]2c3[nH]c4ccccc4c3C[C@H](C(=O)OC)N2C(=O)CCl)cc1 [RSL3] | 0.631 | 0.523
19 | COc1cc(N2CCN(C)CC2)ccc1Nc1ncc2c(n1)N(C)c1ccccc1C(=O)N2 + COC(=O)c1ccc([C@H]2c3[nH]c4ccccc4c3C[C@H](C(=O)OC)N2C(=O)CCl)cc1 [RSL3] | 0.213 | 0.375
20 | O=C(Nc1ccncc1)c1cc([N+](=O)[O-])ccc1Cl + COC(=O)c1ccc([C@H]2c3[nH]c4ccccc4c3C[C@H](C(=O)OC)N2C(=O)CCl)cc1 [RSL3] | 0.297 | 0.438
21 | COc1cc(O)c2c(c1)O[C@H](c1ccc(O)cc1)CC2=O [Sakuranetin] + COC(=O)c1ccc([C@H]2c3[nH]c4ccccc4c3C[C@H](C(=O)OC)N2C(=O)CCl)cc1 [RSL3] | 0.362 | 0.645
22 | CC(C)(Oc1ccc(CCNC(=O)c2ccc(Cl)cc2)cc1)C(=O)O [Bezafibrate] + COC(=O)c1ccc([C@H]2c3[nH]c4ccccc4c3C[C@H](C(=O)OC)N2C(=O)CCl)cc1 [RSL3] | 0.594 | 0.518
23 | CC(C)C1=CC2=CC[C@@H]3[C@](C)(CCC[C@@]3(C)C(=O)O)[C@H]2CC1 [Abietic Acid] + COC(=O)c1ccc([C@H]2c3[nH]c4ccccc4c3C[C@H](C(=O)OC)N2C(=O)CCl)cc1 [RSL3] | 0.586 | 0.699
24 | CC(C)c1cc(C(C)C)c(CC(=O)NS(=O)(=O)Oc2c(C(C)C)cccc2C(C)C)c(C(C)C)c1 [Avasimibe] + COC(=O)c1ccc([C@H]2c3[nH]c4ccccc4c3C[C@H](C(=O)OC)N2C(=O)CCl)cc1 [RSL3] | 0.322 | 0.511
25 | c1ccc([C@H]2CN3CCSC3=N2)cc1 [Levamisole hydrochloride] + COC(=O)c1ccc([C@H]2c3[nH]c4ccccc4c3C[C@H](C(=O)OC)N2C(=O)CCl)cc1 [RSL3] | 0.704 | 0.53
26 | Cc1ccc(CN(CC(O)COc2cccc3[nH]ccc23)C(C)(C)C)cc1 (centres undefined) + COC(=O)c1ccc([C@H]2c3[nH]c4ccccc4c3C[C@H](C(=O)OC)N2C(=O)CCl)cc1 [RSL3] | 0.357 | 0.804
27 | CC1CC(OC(=O)C(O)c2ccccc2)CC(C)(C)C1 (centres undefined) [Cyclandelate] + COC(=O)c1ccc([C@H]2c3[nH]c4ccccc4c3C[C@H](C(=O)OC)N2C(=O)CCl)cc1 [RSL3] | 0.808 | 0.638
28 | CN(C)CCOC(=O)COc1ccc(Cl)cc1 [Meclofenoxate hydrochloride] + COC(=O)c1ccc([C@H]2c3[nH]c4ccccc4c3C[C@H](C(=O)OC)N2C(=O)CCl)cc1 [RSL3] | 0.612 | 0.574
29 | C=C(C)[C@@H]1CC[C@]2(CO)CC[C@]3(C)[C@H](CC[C@@H]4[C@@]5(C)CC[C@H](O)C(C)(C)[C@@H]5CC[C@]43C)[C@@H]12 [Betulin] + COC(=O)c1ccc([C@H]2c3[nH]c4ccccc4c3C[C@H](C(=O)OC)N2C(=O)CCl)cc1 [RSL3] | 0.619 | 0.453
30 | COc1ccc(-c2coc3cc(OC)ccc3c2=O)cc1 [4',7-Dimethoxyisoflavone] + COC(=O)c1ccc([C@H]2c3[nH]c4ccccc4c3C[C@H](C(=O)OC)N2C(=O)CCl)cc1 [RSL3] | 0.251 | 0.36
31 | CC(=O)Nc1nc(C)c(S(=O)(=O)Nc2ccc(C(O)(C(F)(F)F)C(F)(F)F)cc2)s1 + COC(=O)c1ccc([C@H]2c3[nH]c4ccccc4c3C[C@H](C(=O)OC)N2C(=O)CCl)cc1 [RSL3] | 0.484 | 0.952
32 | O=C(CN1CCN(C(=O)c2ccco2)CC1)Nc1cc(C(F)(F)F)ccc1Cl + COC(=O)c1ccc([C@H]2c3[nH]c4ccccc4c3C[C@H](C(=O)OC)N2C(=O)CCl)cc1 [RSL3] | 0.268 | 0.373
